Compound activity as filed in PubChem BioAssay.
PLCg1 inh = inhibitors of human phospholipase C gamma1. purified PLC-gamma1, fluorogenic substrate, fluorescence. inhibition, % at 12.2 µM. actives 0.84% (n = 370,000). AID 720700; in the data active = inhibition above about 9.5%
proKLK7 act = activators of human kallikrein-7 zymogen; actives 0.9% (n = 370,000); AID 652039; P49862; purified proKLK7, EDANS-DABCYL substrate fluorescence; 100% is mature enzyme control, 0% vehicle; activation, % at 7 µM;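 active = activation above the mean of all tested compounds plus 3 SD, computed per campaign excluding outliers beyond control limits, cut at about 13% in these data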
PLC-beta3 inh = PLC-beta3 (human) inhibition, primary screen. Purified PLC-beta3, fluorogenic substrate, fluorescence. Q01970. inhibition, % at 12.2 µM. actives 0.18% (n = 370,000); in the data active = inhibition above about 11%;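 note: 0% = median of compound wells on plate and 100% = full blocker control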
ADAM10 inh = inhibits human ADAM10; inhibition, % at 7 µM; AID 720582; actives 0.62% (n = 370,000); O14672; recombinant ADAM10, EDANS/DABCYL FRET peptide cleavage, 3 h;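 active = inhibition above a per-campaign cutoff equal to the mean of compounds falling between control-based bounds plus 3 SD, cut at about 20% in these data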;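 note: 0% = DMSO wells while the 100% control is not disclosed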
ADAM17 inh = inhibits human ADAM17. P78536. recombinant ADAM17, EDANS/DABCYL FRET peptide cleavage. inhibition, % at 6.95 µM. actives 0.83% (n = 370,000);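 active = inhibition above the mean of compounds lying between control limits plus 3 SD, set per campaign, cut at about 8.5% in these data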;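 note: 0% = DMSO-only wells as the low control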
Target sequence (P78536 215-824 limits assumed): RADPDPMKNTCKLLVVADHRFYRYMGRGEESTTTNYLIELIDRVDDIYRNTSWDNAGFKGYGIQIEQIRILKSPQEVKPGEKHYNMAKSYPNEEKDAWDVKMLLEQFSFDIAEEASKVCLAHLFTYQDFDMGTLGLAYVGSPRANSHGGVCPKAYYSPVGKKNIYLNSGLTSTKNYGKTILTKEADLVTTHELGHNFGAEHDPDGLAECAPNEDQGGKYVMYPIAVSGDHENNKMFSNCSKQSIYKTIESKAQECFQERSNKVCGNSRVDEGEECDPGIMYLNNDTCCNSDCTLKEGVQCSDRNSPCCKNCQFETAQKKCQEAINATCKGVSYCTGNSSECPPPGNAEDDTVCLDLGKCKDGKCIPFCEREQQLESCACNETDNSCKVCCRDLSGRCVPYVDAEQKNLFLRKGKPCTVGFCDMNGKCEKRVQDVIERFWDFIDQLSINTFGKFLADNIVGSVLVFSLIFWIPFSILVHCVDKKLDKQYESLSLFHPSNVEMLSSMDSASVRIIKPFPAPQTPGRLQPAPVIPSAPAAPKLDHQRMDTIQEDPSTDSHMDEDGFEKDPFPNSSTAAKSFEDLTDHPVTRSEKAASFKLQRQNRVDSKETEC
ADAM10 ctr = inhibits human ADAM10 in ADAM17 exosite counter-screen; shares compounds with ADAM17 inh; recombinant ADAM10, EDANS/DABCYL FRET peptide cleavage, 3 h; inhibition, % at 6.95 µM; actives 47% (n = 2,900); AID 743256;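 active = mean inhibition over the triplicate runs exceeds the activity threshold set in the earlier primary screen, cut at about 20% in these data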;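 note: 0% = DMSO wells and 100% = marimastat wells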
ADAM17 confirm = human ADAM17 inhibition, confirmation | shares compounds with ADAM17 inh | recombinant ADAM17, EDANS/DABCYL QFRET peptide cleavage | inhibition, % at 6.95 µM | actives 65% (n = 2,900);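 active = mean inhibition across replicates above the hit cutoff set in the primary screen, cut at about 8.5% in these data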;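 note: 0% = DMSO wells and 100% = marimastat wells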
Starred values were filed as active, the others as inactive; x = not tested or not shown. Shown are actives, neighbours in structure and some others; about 2.9% of the full set was active somewhere.

SMILES | PLCg1 inh | proKLK7 act | PLC-beta3 inh | ADAM10 inh | ADAM17 inh | ADAM10 ctr | ADAM17 confirm
COc1ccc(C)cc1NC(=O)CSc1nnc(COc2ccccc2)n1Cc1ccco1 | 8.7 | 0.4 | 2.5 | 15.3 | 6.3 | x | x
NC(=NCCc1c[nH]c2ccccc12)NS(=O)(=O)c1ccc2ccccc2c1 | -0.1 | 0.3 | 1.1 | 14.9 | 9.9* | 18.2 | 9.4*
COc1ccccc1NC(=O)Cn1nnc(-c2ccccc2NS(=O)(=O)c2ccccc2)n1 | 1.4 | 0.7 | 2.6 | 14.7 | 9.3* | 36.7* | 21.6*
CCCCCC(CC(=O)NO)C(=O)NC(C(=O)N1CCCC1CO)C(C)C (stereo unspecified) | 1.3 | 0.1 | 2.5 | x | 51.1* | x | 63.7*
C=CCCC(=O)N1C[C@H]2CCN(C)[C@H]2C[C@H]1c1ccccc1 | 0.1 | 0.2 | 2.1 | 3.2 | -1.5 | x | x
OCc1cccc[n+]1CCc1ccccc1 | 0.1 | 0.5 | -2.8 | -0.5 | 10.8* | -10.7 | -0.9
CN(c1ccccc1C(=O)Nc1cccc([N+](=O)[O-])c1)S(=O)(=O)c1ccccc1 | 0.6 | 0.7 | -0.7 | 5.1 | -1.5 | x | x
COc1ccc(Cn2ccnc2)cc1[N+](=O)[O-] | 3.1 | -0.5 | 6.5 | 4.9 | 2.2 | x | x
CCC(=O)N(CCC(c1ccccc1)c1ccco1)Cc1cccs1 (stereo unspecified) | 4.8 | -0.7 | 3.2 | 2.7 | 9.8* | -1.8 | 1.2
O=C(O)c1cccnc1SCc1ccc([N+](=O)[O-])cc1 | 1.6 | 0.9 | -4.2 | 11.4 | 0.3 | x | x
COc1ccc(Cc2nnc(N/N=C/c3ccc(O)cc3)[nH]c2=O)cc1OC | 6.2 | 0.3 | 5.9 | 9.1 | 9.3* | 2.7 | 5.3
COC(=O)CN1C(c2ccc(Cl)cc2)=Nc2ccc(Cl)cc2C1c1ccccc1 (stereo unspecified) | -10.1 | 0.2 | -20.3 | 12.4 | 9.0* | 23.1* | 12.9*
C=CC[C@@H](CC(=O)N(CCO)Cc1ccccc1)C(=O)N[C@H](COC(=O)[C@H](CC=C)CC(=O)OC(C)(C)C)Cc1c[nH]c2ccccc12 | 2.7 | 1.0 | 1.2 | 16.8 | 9.9* | 47.8* | 23.2*
OC(c1ccccc1)(c1nc(-c2cc(F)cc(F)c2)cs1)C(F)(F)F (stereo unspecified) | 1.3 | 0.3 | 0.8 | 17.3 | 9.5* | 39.9* | 17.8*
CCOC(=O)NC(=O)c1cn(Nc2ncc(Cl)cc2C(F)(F)F)c(=O)[nH]c1=O | 0.4 | -0.4 | -8.4 | -0.4 | -1.1 | x | x
CC1CN(S(=O)(=O)c2ccc(C(=O)Nc3nnc(-c4ccc5c(c4)CCCC5)o3)cc2)CC(C)O1 (stereo unspecified) | -0.8 | -0.4 | 2.1 | -4.2 | 0.1 | x | x
Nc1nonc1-c1nc2ccccc2n1CC(=O)N1CCCCC1 | 3.3 | -0.4 | 4.2 | 12.1 | 9.9* | -12.2 | -1.2
O=C(CN1C(=O)c2ccccc2S1(=O)=O)Nc1cc(S(=O)(=O)N2CCCCC2)ccc1Cl | 6.7 | 0.1 | -1.9 | 1.0 | 10.4* | 17.3 | 13.1*
Cc1ccc(-c2nnc(N(C)C(=O)C3CCCO3)s2)cn1 (stereo unspecified) | -1.6 | 2.6 | -1.2 | -9.8 | -5.0 | x | x
Cc1ccc(S(=O)(=O)N(C)CC(=O)O/N=C(\N)c2cccc(Br)c2)cc1 | 2.3 | -0.5 | -6.3 | 7.5 | 12.3* | 11.3 | 9.7*
COc1ccc(-n2c(=S)[nH]c3c(oc4ccccc43)c2=O)cc1 | -0.1 | -0.7 | 0.4 | 6.3 | 9.2* | 3.1 | 6.2
CC(C)N(Cc1nc(-c2ccccc2)no1)S(=O)(=O)c1ccccc1 | 3.5 | 0.2 | -0.6 | -13.8 | 0.5 | x | x
CCC(C)NC(=O)C(Cc1ccccc1)NS(=O)(=O)c1ccc2c(c1)CCC(=O)N2 (stereo unspecified) | -0.1 | 0.3 | -7.8 | -1.3 | -3.0 | x | x
COc1ccccc1CCn1cnc(-c2ccc(F)cc2F)c1CC(C)C | 1.2 | 0.8 | 3.9 | 12.3 | 10.3* | 29.5* | 14.1*
C/C=C/C(=O)N1CC2(CC(c3cccc(NC(=O)COc4ccc(Cl)cc4)c3)=NO2)C[C@@H]1C(N)=O (stereo partly specified) | -0.7 | 0.2 | -1.3 | 5.7 | -4.2 | x | x
SMILES | PLCg1 inh | proKLK7 act | PLC-beta3 inh | ADAM10 inh | ADAM17 inh | ADAM10 ctr | ADAM17 confirm
O=C(CN1CCN(c2ccc(O)cc2)CC1)Nc1cc(S(=O)(=O)N2CCCCC2)ccc1Cl | 0.1 | 1.0 | 4.9 | 16.6 | 10.3* | 17.4 | 10.7*
CCC(=O)Nc1c(C)nn(-c2ccc(C)c(C)c2)c1C | 2.6 | -0.3 | 2.0 | -5.1 | -0.7 | x | x
O=C1N[C@@H](c2ccccc2)COC(=O)[C@@H](Cc2ccc(F)cc2)CC/C=C/C[C@@H]1CC(=O)N(CCO)Cc1ccccc1 | 7.7 | 0.6 | 2.9 | 27.2* | 10.1* | 30.8* | 14.7*
CC(C)(C)OC(=O)N1CCN(C(=O)c2[nH]cnc2C(=O)Nc2ccccc2F)CC1 | 1.8 | 1.4 | 2.2 | 3.9 | 3.8 | x | x
COc1ccc(CCNC(=O)C(=O)c2c(C)n(C)c3ccccc23)cc1OC | 3.2 | 0.5 | -0.6 | 5.6 | 0.3 | x | x
O=[N+]([O-])CC(c1ccccc1)P(=O)(c1ccccc1)c1ccccc1 (stereo unspecified) | -1.0 | 0.1 | -2.5 | 1.2 | 15.9* | -2.5 | 32.0*
CC[n+]1ccccc1/C=C/Nc1ccccc1 | -0.5 | -0.3 | -2.7 | 0.9 | -1.8 | x | x
c1ccc(-c2cccc(CNc3nc(-c4ccccn4)nnc3-c3ccccc3)c2)cc1 | 2.8 | x | 2.9 | 14.3 | 9.0* | 8.8 | 6.3
CCC(C)[C@H](NC(=O)[C@@H]1CSC2c3ccccc3C(=O)N21)C(=O)NCC1CCCO1 (stereo partly specified) | 3.6 | 0.4 | -2.5 | 0.5 | 11.6* | 7.2 | 2.7
CC(NC(=O)c1ccco1)C(=O)N1CCN(c2ccccc2)CC1 (stereo unspecified) | 3.8 | -0.7 | 2.8 | -5.0 | 9.2* | -8.1 | -0.2
CC(=O)c1sc(-c2ccccc2)nc1C | 0.8 | 0.2 | -3.2 | -3.8 | 0.1 | x | x
O=C(NNC(=O)C1CCC1)c1ccccc1F | 8.4 | 0.2 | -0.7 | 1.1 | 9.9* | -0.5 | 1.7
